Experimental findings from PubChem BioAssay AID1117283 (Broad Institute, 2014) are described below.

Each structure is given as a SMILES string. Potency and affinity values are given separately. Values without a mark were called inactive.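 Rule for the calls: active = fluorescent signal decreased by at least 40%; inconclusive = no clear call, values can overlap the other calls; inactive = the rest, including activity opposite to the expected direction.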

This assay is described as follows: fibronectin fibrillogenesis inhibitors in fibroblasts, dose response, AH1F cells, Alexa488-fibronectin fluorescence, cherry-pick, set 2 (AID 1117283).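 Note: AH1F fibroblasts given Alexa488-labelled fibronectin at 24 nM final.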 To be noted: Alexa488-fibronectin deposition fluorescence, overnight; series mostly up to 35 µM; activity change, negative = inhibition: at the top concentration.
As to `Cn1cnc(S(=O)(=O)N2CCN(c3ccccc3)CC2)c1`, the “activity change, negative = inhibition” value is -6.26%.
As to `N#C[C@@H]1[C@@H](c2ccccc2C2=CCCCC2)[C@H](CO)N1S(=O)(=O)c1ccccc1`, the “activity change, negative = inhibition” value was 2.88%.
For the molecule `C[C@H](CO)N1C[C@H](C)[C@@H](CN(C)C(=O)Nc2cccc3ccccc23)Oc2c(NC(=O)Nc3ccc(C(F)(F)F)cc3)cccc2C1=O`, the “activity change, negative = inhibition” value is 3.45%.
`O=S(=O)(c1cccc(F)c1)N1CC[C@@H]2[C@@H](CO)Nc3ccc(-c4cccc(F)c4)cc3[C@@H]21`: the “activity change, negative = inhibition” value was 4.96% [at 30 µM].
Turning to `O=C(Nc1ccccc1F)N1C[C@@H]2[C@H](c3ccccc31)[C@@H](CO)N2C(=O)C1CC1`, the “activity change, negative = inhibition” value is 0.595%.
For the molecule `COC(=O)C[C@@H]1CC[C@H]2[C@H](COc3ccc(NC(=O)Cc4cccs4)cc3C(=O)N2C)O1`, the “activity change, negative = inhibition” value is -4.43% [at 30 µM].
`N#C[C@H]1[C@@H](c2ccccc2C2=CCCCC2)[C@H](CO)N1S(=O)(=O)c1ccccc1`: the “activity change, negative = inhibition” value was 3.14% [at 30 µM].
On to `COc1cccc(-c2ccc3c(c2)[C@H]2[C@H](CCN2S(=O)(=O)c2cccc(OC)c2)[C@@H](CO)N3)c1`, for which the “activity change, negative = inhibition” value is -7.16%.
As for `C[C@H]1CN([C@@H](C)CO)C(=O)c2cc(-c3ccccc3)cnc2O[C@H]1CN(C)Cc1ccccc1`, the “activity change, negative = inhibition” value was 11.9%.
For `CCc1nc2c(OCCc3cccc(OC)c3)cccn2c1N(C)C(=O)c1ccc(C)cc1`, the “activity change, negative = inhibition” value is 0.686%.
As to `Cc1ccc(S(=O)(=O)N2CC[C@H]3[C@H](CO)Nc4ccc(-c5cccc(C(=O)N(C)C)c5)cc4[C@H]32)cc1`, the “activity change, negative = inhibition” value is 3.11%.
For `C[C@H](CO)N1C[C@H](C)[C@@H](CN(C)C(=O)c2cccc(F)c2)Oc2ncc(-c3ccccc3)cc2C1=O`, the “activity change, negative = inhibition” value was 7.51%.
Turning to `COCC(=O)Nc1ccc2c(c1)C(=O)N(C)[C@H]1CC[C@@H](CC(=O)NCc3ccccc3Cl)O[C@@H]1CO2`, the “activity change, negative = inhibition” value is 8.6%.
In the case of `CO[C@@H]1CN(C)C(=O)c2ccc(NC(=O)c3ccc(-c4ccccc4)cc3)cc2OC[C@H](C)NC[C@H]1C`, the “activity change, negative = inhibition” value is 9.78% [at 30 µM].
In the case of `CO[C@@H]1CN(C)C(=O)c2cc(NC(=O)Nc3ccc(Cl)c(Cl)c3)ccc2OC[C@H](C)NC[C@H]1C` it was 8.41%.
For `COc1cccc(-c2ccc3c(c2)[C@@H]2[C@@H](CCN2S(=O)(=O)c2cccc(OC)c2)[C@H](CO)N3)c1`, the “activity change, negative = inhibition” value is -8.42%.
Regarding `C[C@H]1CN([C@@H](C)CO)C(=O)c2cc(-c3ccccc3)cnc2O[C@@H]1CN(C)Cc1ccccc1`, the “activity change, negative = inhibition” value was -1.31%.
Then `CN1c2ccc(-c3ccccc3)cc2[C@H]2[C@H](CCN2C(=O)CN2CCOCC2)[C@H]1CO`, with -7.43%; and `CCS(=O)(=O)c1ncc(Cl)c(C(=O)Nc2ccc(S(=O)(=O)N3CCC(C)CC3)cc2)n1`, with -6.19%.
On to `COC(=O)C[C@H]1CC[C@H]2[C@H](COc3ccc(NC(=O)Cc4cccs4)cc3C(=O)N2C)O1`, for which the “activity change, negative = inhibition” value was -7.38%.
For the molecule `Cc1ccc(S(=O)(=O)N2CC3(C)CN(S(=O)(=O)c4ccc(C)cc4)CC(C)(C2)C3=O)cc1`, the “activity change, negative = inhibition” value is -0.415%.
Then `CO[C@H]1CN(C)C(=O)c2cc(NC(C)=O)ccc2OC[C@@H](C)N(C(=O)CN2CCOCC2)C[C@H]1C`, with 1.65%.
Consider `COC(=O)C[C@@H]1CC[C@@H]2[C@@H](COc3ccc(NC(=O)Cc4cccs4)cc3C(=O)N2C)O1`, for which the “activity change, negative = inhibition” value is -6.16%.
Take `C[C@H](CO)N1C[C@H](C)[C@H](CN(C)Cc2ccccc2)Oc2ncc(-c3ccccc3)cc2C1=O`: the “activity change, negative = inhibition” value was 2.38%.
As to `CO[C@H]1CN(C)C(=O)c2ccc(NC(=O)c3ccc(-c4ccccc4)cc3)cc2OC[C@@H](C)NC[C@@H]1C`, the “activity change, negative = inhibition” value is -7.14%.
In the case of `CN1CCN(C(=O)c2cccc(-c3cnc4cnc(-c5ccccc5Oc5ccccc5)cn34)c2)CC1` it was 8.73%.
In the case of `O=S(=O)(c1ccccc1F)N1CC[C@@H]2[C@H](CO)Nc3ccc(-c4cccc(F)c4)cc3[C@@H]21` it was -7.86%.
Then `N#C[C@@H]1[C@@H](c2ccccc2C2=CCCCC2)[C@@H](CO)N1S(=O)(=O)c1ccccc1`, with 2.54% [at 30 µM].
As to `COC(=O)C[C@@H]1CC[C@H]2[C@@H](COc3ccc(NC(=O)Cc4cccs4)cc3C(=O)N2C)O1`, the “activity change, negative = inhibition” value was 1.52%.
Then `O=S(=O)(c1ccccc1F)N1CC[C@@H]2[C@H]1c1cc(-c3cccc(F)c3)ccc1N[C@@H]2CO`, with 2.9%; and `O=C(CN1CCCC1)Nc1ccc(Oc2ccc(NC(=O)CN3CCCC3)cc2)cc1`, with 4.45%.
For `COc1cccc(CNC(=O)CCc2nnc3ccc(NCCCN4CCCC4=O)nn23)c1`, the “activity change, negative = inhibition” value is 0.665%.
In the case of `CO[C@H]1CN(C)C(=O)c2cc(NC(=O)Nc3ccc(Cl)c(Cl)c3)ccc2OC[C@H](C)NC[C@@H]1C` it was -8.06%; in that of `CO[C@H]1CN(C)C(=O)c2cc(NC(=O)Nc3ccc(Cl)c(Cl)c3)ccc2OC[C@@H](C)NC[C@@H]1C`, -5.32%; in that of `C[C@@H]1CN([C@H](C)CO)C(=O)c2cccc(NC(=O)Nc3ccc(C(F)(F)F)cc3)c2O[C@@H]1CN(C)C(=O)Nc1cccc2ccccc12`, -3.32%.
In the case of `COC(=O)C[C@@H]1CC[C@@H]2[C@H](COc3ccc(NC(=O)Cc4cccs4)cc3C(=O)N2C)O1`, the “activity change, negative = inhibition” value was 7.5%.
On to `COCC(=O)Nc1ccc2c(c1)C(=O)N(C)[C@@H]1CC[C@@H](CC(=O)NCc3ccccc3Cl)O[C@@H]1CO2`, for which the “activity change, negative = inhibition” value is -3.34%.
